# This is part of a sample that, as a whole, favours compounds with a hit. Of some 79,000 tested, about 15% had one in any assay. Values without a mark were called inactive. The source made the active and inactive calls. Cut-off read from the data, not from the text of the source: active = growth inhibition above about 70%; inactive = the rest.
# Legend:
# [1] = NCI Yeast Anticancer Drug Screen. Data for the rad50 strain (AID 155);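 note: 0% = growth of vehicle-only cultures of the same strain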; conditions: S. cerevisiae rad50 strain growth inhibition, hits give high values
# Outline: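 Compounds were tested on a yeast strain with an engineered DNA damage repair alteration; the reported value is growth inhibition normalised to vehicle treatment.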
# [2] = NCI Yeast Anticancer Drug Screen. Data for the mec2-1 strain (AID 157); conditions: S. cerevisiae mec2-1 strain, hits give high values
# Outline: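 Yeast mec2-1 mutant treated with compound. Readout: growth inhibition vs vehicle controls.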
# [3] = NCI Yeast Anticancer Drug Screen. Data for the sgs1 mgt1 strain (AID 161);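 note: 0% = growth of cultures given vehicle only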; conditions: S. cerevisiae sgs1 mgt1 strain, hits give high values
# Outline: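 Genetically altered yeast, compound exposure, growth inhibition relative to vehicle.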
# [4] = NCI Yeast Anticancer Drug Screen. Data for the cln2 rad14 strain (AID 165);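 note: 0% = growth equal to vehicle treated cultures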; conditions: S. cerevisiae cln2 rad14 strain, hits give high values
# Outline: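 cln2 rad14 yeast strain; compound exposure; growth inhibition read vs vehicle controls.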
# [5] = NCI Yeast Anticancer Drug Screen. Data for the bub3 strain (AID 167); conditions: S. cerevisiae bub3 mutant strain, hits give high values
# Outline: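 Growth of a checkpoint-deficient yeast mutant is measured after compound exposure. Values represent inhibition relative to vehicle.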
# [6] = NCI Yeast Anticancer Drug Screen. Data for the mlh1 rad18 strain (AID 175); conditions: S. cerevisiae mlh1 rad18 strain growth inhibition, hits give high values
# Outline: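 Yeast w/ defined DNA-repair lesions; compound exposure; growth vs vehicle controls → % inhibition.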
# [7] = at 5.0 µM (retest, dose inferred, filed as 0.5)
# [8] = at 50.0 µM (retest, dose inferred, filed as 5.0)
Compound,"growth inhibition [1, 7]","growth inhibition [1, 8]",growth inhibition ([1]; at 50.0 µM),"growth inhibition [2, 7]","growth inhibition [2, 8]",growth inhibition ([2]; at 50.0 µM),"growth inhibition [3, 7]","growth inhibition [3, 8]",growth inhibition ([3]; at 50.0 µM),"growth inhibition [4, 7]","growth inhibition [4, 8]",growth inhibition ([4]; at 50.0 µM),"growth inhibition [5, 7]","growth inhibition [5, 8]",growth inhibition ([5]; at 50.0 µM),"growth inhibition [6, 7]","growth inhibition [6, 8]",growth inhibition ([6]; at 50.0 µM)
On1c(-c2ccccc2)nc2ccccc2c1=S,32%,39%,86.5% (active),41%,43%,86.7% (active),47%,95% (active),37%,28%,95% (active),25.4%,50%,94% (active),90.2% (active),39%,43%,84.5% (active)
Cc1cc(I)nc2ccccc12,0%,15%,68.4%,-1%,1%,21.2%,-3%,8%,59%,-3%,-18%,-18.4%,-6%,-13%,26.8%,-2%,-12%,48.7%
COc1ccc2nc3c4c(nccc4c2c1)-c1ncccc1C3=O,93% (active),97% (active),89.2% (active),31%,98% (active),87.5% (active),43%,97% (active),90.8% (active),61%,97% (active),90.6% (active),58%,96% (active),89.5% (active),93% (active),97% (active),-43%
Clc1ccccc1C(c1ccccc1)(c1ccccc1)n1ccnc1,44%,99% (active),99.3% (active),20%,99% (active),99.8% (active),53%,99% (active),99.6% (active),18%,99% (active),99.2% (active),34%,99% (active),99.6% (active),30%,99% (active),99.7% (active)
COC(=O)[C@]1(C)CCC[C@@]2(C)[C@@H]3C[C@@H]4[C@H]5C[C@@]3(CC[C@@H]21)C[C@@]45C,31%,99% (active),92.2% (active),28%,99% (active),93.5% (active),34%,99% (active),93.7% (active),31%,99% (active),92.3% (active),32%,100% (active),92.2% (active),37%,99% (active),86.8% (active)
O=C(O)c1cc2c(s1)C(=O)c1sccc1C2=O,37%,75% (active),71.5% (active),33%,69%,57.6%,39%,66%,72% (active),12%,30%,54.9%,36%,79% (active),71.2% (active),39%,79% (active),92.8% (active)
CC1=CC(=NC(=O)CBr)C=C/C1=N\S(=O)(=O)c1ccccc1,65%,99% (active),56.5%,44%,100% (active),33.2%,46%,100% (active),55%,42%,81% (active),28.3%,46%,97% (active),84.5% (active),55%,99% (active),56.1%
O=C1C=CC(=O)N1c1ccccc1,95% (active),98% (active),99.3% (active),99% (active),99% (active),99.7% (active),94% (active),99% (active),99.4% (active),94% (active),99% (active),99% (active),99% (active),99% (active),99.2% (active),90% (active),99% (active),99.2% (active)
COc1ccc2c(c1)C(OC)C1c3c(cc4c(c3-2)OCO4)CCN1C (configuration not stated),24%,52%,-23.1%,14%,27%,-17.5%,12%,28%,-8.75%,22%,28%,-1.45%,28%,35%,-6.05%,35%,53%,78.3% (active)
CCCCCC/C=C1\CCC(CN2CCCC2)C1=O (configuration not stated),52%,97% (active),91% (active),33%,99% (active),70.7% (active),59%,96% (active),90.4% (active),71% (active),87% (active),81.9% (active),66%,99% (active),79.5% (active),78% (active),98% (active),89.2% (active)
CN1CSC(=S)N(Cc2ccccc2)C1,20%,78% (active),73.6% (active),-5%,76% (active),87.8% (active),15%,67%,86.6% (active),19%,41%,21.2%,25%,90% (active),88.3% (active),-2%,89% (active),75.3% (active)
COc1cc(NCc2ccc3nc(N)nc(N)c3c2C)cc(OC)c1OC (tested in a mixture with another compound),24%,54%,12.3%,18%,87% (active),51.8%,12%,31%,43.2%,23%,23%,2.8%,17%,24%,5.05%,23%,36%,-45.4%
CN(C)c1ccc(/C=C/c2nccc3ccccc23)cc1,-9%,96% (active),91% (active),8%,96% (active),91.9% (active),3%,97% (active),94.7% (active),-8%,96% (active),75.5% (active),4%,97% (active),93.7% (active),10%,95% (active),91% (active)
CN(C)c1ccc(/C=C/c2sc3ccc4ccccc4c3[n+]2C)cc1,97% (active),96% (active),89.1% (active),99% (active),98% (active),89.7% (active),100% (active),98% (active),90.2% (active),99% (active),97% (active),89.5% (active),99% (active),97% (active),89.8% (active),98% (active),97% (active),89.2% (active)
O=C(Cc1nc2cc(Cl)c(Cl)cc2nc1CC(=O)c1ccccc1)c1ccccc1,-7%,93% (active),96.4% (active),-9%,76% (active),96.8% (active),-9%,84% (active),96.8% (active),7%,74% (active),94.8% (active),-4%,90% (active),96.5% (active),-9%,93% (active),96% (active)
CCN(CC)CC(O)CNc1ccc(NCC2CO2)c2c1C(=O)c1ccccc1C2=O (configuration not stated),71% (active),76% (active),34.1%,23%,79% (active),25.6%,76% (active),84% (active),48.8%,49%,83% (active),56%,43%,59%,-36%,52%,74% (active),59%
CC1(C=O)CCC23COC4(CCC5C6(C)CCC(OC7OCC(OC8OC(CO)C(O)C(OC9OC(CO)C(O)C(O)C9O)C8OC8OCC(O)C(O)C8O)C(O)C7OC7OC(CO)C(O)C(O)C7O)C(C)(C)C6CCC5(C)C4(C)CC2O)C3C1 (configuration not stated),22%,93% (active),66.8%,14%,96% (active),85.2% (active),9%,96% (active),88.2% (active),18%,94% (active),86.2% (active),16%,97% (active),87.1% (active),22%,98% (active),82.3% (active)
CC1(C)OCC(COC(c2ccccc2)(c2ccccc2)c2ccccc2)O1 (configuration not stated),-7%,14%,21.1%,-6%,12%,4.65%,-9%,2%,-0.5%,-4%,16%,-33%,-2%,63%,40.2%,-5%,28%,43.6%
COC(=O)c1nc(=S)[nH]c(C(=O)OC)c1C(=O)c1ccc(Cl)c(Cl)c1,-8%,98% (active),99.5% (active),-1%,98% (active),99% (active),7%,98% (active),99.3% (active),4%,95% (active),98.5% (active),0%,98% (active),98.2% (active),11%,99% (active),99.2% (active)

# From PubChem BioAssay (NCI)
